“And” between values parts separate entries of the source, which are not always exact repeats. Equal values may be shown once. Records with an inconclusive call do not appear. Where a call stands in place of a potency, no number is given. Some compounds were tested as several samples or in several runs, with calls that do not always agree. The source made the active and inactive calls. Calls follow the shape of the dose curve; as a rule, active = well fitted curve in the direction sought with a large enough effect in the repeat runs; inconclusive = weak or mixed curves; inactive = no such curve, though single readings can be large; an effect the other way counts as inactive or inconclusive.

A short description of the first experiment: qHTS RealTime-Glo MT Cell Viability Assay in HepG2 cells - 32 hour (AID 1224877). Also: nearly all actives have a fitted effect of over 55% in size. The settings on record: RealTime-Glo luminescence; series mostly up to 76.8 µM; activity change, negative = cytotoxic: at the top concentration. The gist of the method:
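Cell number in HepG2 cultures estimated from NanoLuc luminescence generated by metabolic reduction of a prosubstrate by living cells. The homogeneous, nonlytic format allowed repeated reads at 0, 8, 16, 24, 32 and 40 h of compound exposure.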
As for `CCCCN(CCCC)CCCC`, the compound was called inactive.

As for `CCOC(=O)NNc1nncc2ccccc12`, the call was inactive.

In the case of `C[Si](O[Si](C)(C)C)O[Si](C)(C)C`, the result was inactive.

Regarding `N[C@@H](Cc1cc(I)c(Oc2cc(I)c(O)c(I)c2)c(I)c1)C(=O)O`, the result was inactive.

Take `O=C(O)c1ccccc1C(c1ccc(O)cc1)c1ccc(O)cc1`: the compound was called inactive.

As to `CCCCCCCCC/C=C/CC1CC(=O)OC1=O` (centres undefined), the call was inactive.

`C#C[C@]1(O)CC[C@H]2[C@@H]3CCC4=CC(=O)CC[C@@H]4[C@H]3CC[C@@]21C`: the call was inactive.

As for `CCCCCC(N)=O`, the call was inactive.

In the case of `O=C(O)c1ccc(C(=O)O)cc1`, the outcome was inactive.

As to `CC1CCC(C(C)C)C(O)C1` (centres undefined), the call was inactive.

In the case of `CC1CCC2CC1C2(C)C` (centres undefined), the compound was classed as inactive.

`CSCCC=O`: the call was inactive.

On to `OCCOCCOCCO`, for which the compound was called inactive.

As for `O=c1[nH]nnc2ccccc12`, the outcome was inactive.

As to `CC(=O)CC(=O)Nc1ccccc1C`, the result was inactive.

Regarding `CN(C)CCC(c1ccccc1)c1ccccn1` (centres undefined), the call was inactive.

Turning to `CCCCCC/C(C=O)=C\c1ccccc1`, the compound was called inactive.

`Nc1ccccc1[N+](=O)[O-]`: the result was inactive.

As to `C=C(C)C(=O)O[C@H]1C[C@@H]2CC[C@@]1(C)C2(C)C`, the outcome was inactive.

For `OCC(CO)(CBr)CBr`, the compound was called inactive.

As to `CC(=O)Nc1ccccc1`, the result was inactive.

Turning to `CCCCOC(=O)COc1ccc(Cl)cc1Cl`, the call was inactive.

Turning to `CCCCC(CC)COC(=O)CCCCC(=O)OCC(CC)CCCC` (centres undefined), the compound was called inactive.

As to `C[C@H]1C[C@H]2[C@@H]3CCC4=CC(=O)C=C[C@]4(C)[C@@]3(F)[C@@H](O)C[C@]2(C)[C@@]1(O)C(=O)CO`, the result was inactive.

`O=P(OC(CCl)CCl)(OC(CCl)CCl)OC(CCl)CCl`: the compound was called inactive.

Turning to `Cc1ccc(N(C)C)cc1`, the compound was classed as inactive.

On to `COc1ccc(NC(C)=O)cc1N`, for which the call was inactive.

`C/C=C1/CC2C=CC1C2` (centres undefined): the outcome was inactive.

With `C#CCN(C)Cc1ccccc1`, the compound was called inactive.

With `C=C(C)C(=O)OCCOCCOCCOC(=O)C(=C)C`, the outcome was inactive.

On to `CC(C)CC(=O)CC(C)C`, for which the compound was called inactive.

For the compound `CCC(O)OCCCOC` (centres undefined), the compound was classed as inactive.

For `OCc1cccnc1`, the call was inactive.

Regarding `CC1=CCC2CC1C2(C)C` (centres undefined), the compound was called inactive.

On to `O=C(O)c1ccc2c(c1)C(=O)OC2=O`, for which the result was inactive.

Regarding `CCCCCOC(C)=O`, the result was inactive.

Consider `O=C=NCCCCCCN=C=O`, for which the result was inactive.

Take `CCc1ccc(CCOc2ccc(CC3SC(=O)NC3=O)cc2)nc1` (centres undefined): the call was inactive.

A short description of another experiment: A CellTox Green Cytotoxicity Assay to monitor cytotoxicity in HepG2 cells - 24 hour (AID 1224878). Also: nearly all actives have a fitted effect of over 45% in size. Also: potency is read from the fitted curve at half-maximal effect. Particulars: CellTox Green fluorescence; series mostly up to 76.8 µM; cytotoxicity: at the top concentration. The procedure, abridged:
(§1)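 Cytotoxicity was tracked as dead-cell DNA fluorescence in HepG2 cells treated with test compounds at 37 C; each time-point value comes from one kinetic series spanning 0, 8, 16, 24, 32 and 40 h.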
Consider `CCCCN(CCCC)CCCC`, for which the Potency entry was “inactive”.

With `CCOC(=O)NNc1nncc2ccccc12`, the Potency result is “inactive”.

On to `C[Si](O[Si](C)(C)C)O[Si](C)(C)C`, for which the Potency entry was “inactive”.

As to `N[C@@H](Cc1cc(I)c(Oc2cc(I)c(O)c(I)c2)c(I)c1)C(=O)O`, the Potency entry is “inactive”.

As for `O=C(O)c1ccccc1C(c1ccc(O)cc1)c1ccc(O)cc1`, the Potency result was “inactive”.

As for `CCCCCCCCC/C=C/CC1CC(=O)OC1=O` (centres undefined), the Potency entry is “inactive”.

`C#C[C@]1(O)CC[C@H]2[C@@H]3CCC4=CC(=O)CC[C@@H]4[C@H]3CC[C@@]21C`: the “cytotoxicity” value was 0.975% [at 35.3 µM] (inactive).

Regarding `CCCCCC(N)=O`, the Potency entry was “inactive”.

Take `O=C(O)c1ccc(C(=O)O)cc1`: the “cytotoxicity” value was -1.31% (inactive).

Consider `CC1CCC(C(C)C)C(O)C1` (centres undefined), for which the Potency entry is “inactive”.

As to `CC1CCC2CC1C2(C)C` (centres undefined), the Potency result is “inactive”.

In the case of `CSCCC=O`, the Potency result was “inactive”.

Take `OCCOCCOCCO`: the Potency entry is “inactive”.

In the case of `O=c1[nH]nnc2ccccc12`, the Potency entry was “inactive”.

Regarding `CC(=O)CC(=O)Nc1ccccc1C`, the Potency entry was “inactive”.

`CN(C)CCC(c1ccccc1)c1ccccn1` (centres undefined): the Potency entry is “inactive”.

Regarding `CCCCCC/C(C=O)=C\c1ccccc1`, the “cytotoxicity” value is 12.4% (inactive).

`Nc1ccccc1[N+](=O)[O-]`: the Potency result was “inactive”.

As to `C=C(C)C(=O)O[C@H]1C[C@@H]2CC[C@@]1(C)C2(C)C`, the Potency is 4.87 µM (active) and inactive.

For the compound `OCC(CO)(CBr)CBr`, the Potency entry is “inactive”.

On to `CC(=O)Nc1ccccc1`, for which the Potency entry is “inactive”.

Take `CCCCOC(=O)COc1ccc(Cl)cc1Cl`: the Potency entry is “inactive”.

With `CCCCC(CC)COC(=O)CCCCC(=O)OCC(CC)CCCC` (centres undefined), the Potency result was “inactive”.

With `C[C@H]1C[C@H]2[C@@H]3CCC4=CC(=O)C=C[C@]4(C)[C@@]3(F)[C@@H](O)C[C@]2(C)[C@@]1(O)C(=O)CO`, the Potency result was “inactive”.

Take `O=P(OC(CCl)CCl)(OC(CCl)CCl)OC(CCl)CCl`: the Potency entry was “inactive”.

For the compound `Cc1ccc(N(C)C)cc1`, the Potency result was “inactive”.

On to `COc1ccc(NC(C)=O)cc1N`, for which the Potency entry was “inactive and 49 µM (active)”.

For the compound `C/C=C1/CC2C=CC1C2` (centres undefined), the Potency result was “inactive”.

With `C#CCN(C)Cc1ccccc1`, the Potency entry was “inactive”.

Consider `C=C(C)C(=O)OCCOCCOCCOC(=O)C(=C)C`, for which the Potency entry was “inactive”.

Regarding `CC(C)CC(=O)CC(C)C`, the Potency result is “inactive”.

`CCC(O)OCCCOC` (centres undefined): the Potency result is “inactive”.

Take `OCc1cccnc1`: the Potency result is “inactive”.

Take `CC1=CCC2CC1C2(C)C` (centres undefined): the Potency result is “inactive”.

`O=C(O)c1ccc2c(c1)C(=O)OC2=O`: the Potency result is “inactive”.

As for `CCCCCOC(C)=O`, the Potency result is “inactive”.

In the case of `O=C=NCCCCCCN=C=O`, the Potency result was “inactive”.

Turning to `CCc1ccc(CCOc2ccc(CC3SC(=O)NC3=O)cc2)nc1` (centres undefined), the Potency result was “inactive”.

A further experiment can be described thus: A CellTox Green Cytotoxicity Assay to monitor cytotoxicity in HepG2 cells - 40 hour (AID 1224879). Also: nearly all actives have a fitted effect of over 40% in size. Also: potency is read from the fitted curve at half-maximal effect. The settings on record: CellTox Green fluorescence; series mostly up to 76.8 µM; cytotoxicity increase: at the top concentration. The procedure, abridged:
as §1
Turning to `CCCCN(CCCC)CCCC`, the Potency entry is “inactive”.

`CCOC(=O)NNc1nncc2ccccc12`: the Potency entry is “inactive”.

With `C[Si](O[Si](C)(C)C)O[Si](C)(C)C`, the Potency entry is “inactive”.

Turning to `N[C@@H](Cc1cc(I)c(Oc2cc(I)c(O)c(I)c2)c(I)c1)C(=O)O`, the Potency entry is “inactive”.

On to `O=C(O)c1ccccc1C(c1ccc(O)cc1)c1ccc(O)cc1`, for which the Potency result was “inactive”.

As to `CCCCCCCCC/C=C/CC1CC(=O)OC1=O` (centres undefined), the Potency entry was “inactive”.

As for `C#C[C@]1(O)CC[C@H]2[C@@H]3CCC4=CC(=O)CC[C@@H]4[C@H]3CC[C@@]21C`, the “cytotoxicity increase” value is 2.25% [at 35.3 µM] (inactive).

For the compound `CCCCCC(N)=O`, the Potency entry was “inactive”.

Take `O=C(O)c1ccc(C(=O)O)cc1`: the Potency result is “inactive and 15.5 µM (active)”.

`CC1CCC(C(C)C)C(O)C1` (centres undefined): the Potency result is “inactive”.

On to `CC1CCC2CC1C2(C)C` (centres undefined), for which the Potency entry was “inactive”.

Regarding `CSCCC=O`, the “cytotoxicity increase” value was -4.95% (inactive).

On to `OCCOCCOCCO`, for which the Potency result is “inactive”.

For the compound `O=c1[nH]nnc2ccccc12`, the Potency entry is “inactive”.

Take `CC(=O)CC(=O)Nc1ccccc1C`: the Potency entry was “inactive”.

With `CN(C)CCC(c1ccccc1)c1ccccn1` (centres undefined), the Potency entry is “inactive”.

As for `CCCCCC/C(C=O)=C\c1ccccc1`, the “cytotoxicity increase” value was 14.2% (inactive).

`Nc1ccccc1[N+](=O)[O-]`: the Potency entry is “inactive”.

`C=C(C)C(=O)O[C@H]1C[C@@H]2CC[C@@]1(C)C2(C)C`: the Potency is 7.71 µM (active) and inactive.

As for `OCC(CO)(CBr)CBr`, the Potency entry is “inactive”.

For the compound `CC(=O)Nc1ccccc1`, the Potency result is “inactive”.

As to `CCCCOC(=O)COc1ccc(Cl)cc1Cl`, the Potency entry was “inactive”.

Regarding `CCCCC(CC)COC(=O)CCCCC(=O)OCC(CC)CCCC` (centres undefined), the Potency result was “inactive and 2.45 µM (active)”.

Regarding `C[C@H]1C[C@H]2[C@@H]3CCC4=CC(=O)C=C[C@]4(C)[C@@]3(F)[C@@H](O)C[C@]2(C)[C@@]1(O)C(=O)CO`, the Potency entry was “inactive”.

In the case of `O=P(OC(CCl)CCl)(OC(CCl)CCl)OC(CCl)CCl`, the Potency entry was “inactive”.

Take `Cc1ccc(N(C)C)cc1`: the Potency entry is “inactive”.

Consider `COc1ccc(NC(C)=O)cc1N`, for which the Potency result is “inactive and 43.6 µM (active)”.

Regarding `C/C=C1/CC2C=CC1C2` (centres undefined), the Potency entry was “inactive”.

Turning to `C#CCN(C)Cc1ccccc1`, the Potency entry is “inactive”.

As to `C=C(C)C(=O)OCCOCCOCCOC(=O)C(=C)C`, the Potency entry was “inactive”.

Regarding `CC(C)CC(=O)CC(C)C`, the Potency result is “inactive”.

Turning to `CCC(O)OCCCOC` (centres undefined), the Potency result is “inactive”.

Take `OCc1cccnc1`: the Potency entry was “inactive”.

For the compound `CC1=CCC2CC1C2(C)C` (centres undefined), the Potency result was “inactive”.

`O=C(O)c1ccc2c(c1)C(=O)OC2=O`: the Potency result is “inactive”.

With `CCCCCOC(C)=O`, the Potency entry is “inactive”.

For `O=C=NCCCCCCN=C=O`, the Potency result is “inactive”.

Consider `CCc1ccc(CCOc2ccc(CC3SC(=O)NC3=O)cc2)nc1` (centres undefined), for which the Potency entry was “inactive”.

The values are drawn from PubChem BioAssay (Tox21).
